In all, about 5,500 compounds went through this assay and about 2,000 (36%) were called active. About 18% were inconclusive and are not listed. Rule as the data show it: active = normalized growth mostly below about 0.91 (no sharp cut-off); inconclusive = no clear call, values can overlap the other calls; inactive = mostly above about 0.92. This is one part of the list.
Assay: chemical genetic growth profiling, strain panel (AID 1159580);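 also: tested at 20 µM; growth read once vehicle control cultures reached saturation at 30 °C; 1 = growth at the plate median or of vehicle wells; lower values mean less growth of the strain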
Conditions: growth OD

Measured: normalized growth

Cc1ccc(-c2cc(C(F)(F)F)nn2-c2ccc(S(N)(=O)=O)cc2)cc1
inactive: S. cerevisiae deletion strains, locus YJR075W, strain HOC1, active compounds read low 1.02 | S. cerevisiae deletion strains, locus YKL009W, strain mrt4, active compounds read low 0.965 | S. cerevisiae deletion strains, locus YKL068W, active compounds read low 1 | S. cerevisiae deletion strains, locus YKL085W, strain MDH1 (second series), active compounds read low 1 | S. cerevisiae deletion strains, locus YKL085W, strain MDH1, active compounds read low 1 | S. cerevisiae deletion strains, locus YKL160W, strain elf1, active compounds read low 1.03 | S. cerevisiae deletion strains, locus YKL190W, strain CNB1, active compounds read low 0.999 | S. cerevisiae deletion strains, locus YKR001C, strain vps1, active compounds read low 0.988 | S. cerevisiae deletion strains, locus YKR026C, strain gcn3, active compounds read low 1.03 | S. cerevisiae deletion strains, locus YKR091W, strain srl3, active compounds read low 1.02 | S. cerevisiae deletion strains, locus YLL001W, strain dnm1, active compounds read low 1.03 | S. cerevisiae deletion strains, locus YLL026W, active compounds read low 1.02 | S. cerevisiae deletion strains, locus YLL041C, strain sdh2, active compounds read low 1.02 | S. cerevisiae deletion strains, locus YLR027C, strain aat2, active compounds read low 1.02 | S. cerevisiae deletion strains, locus YLR039C, strain RIC1, active compounds read low 0.967 | S. cerevisiae deletion strains, locus YLR058C, strain SHM2, active compounds read low 0.998 | S. cerevisiae deletion strains, locus YLR102C, strain apc9, active compounds read low 1.01 | S. cerevisiae deletion strains, locus YLR113W, strain HOG1, active compounds read low 0.984 | S. cerevisiae deletion strains, locus YLR221C, strain rsa3, active compounds read low 1.03 | S. cerevisiae deletion strains, locus YLR258W, strain gsy2, active compounds read low 1.02 | S. cerevisiae deletion strains, locus YLR262C, strain YPT6 (second series), active compounds read low 1.01 | S. cerevisiae deletion strains, locus YLR262C, strain YPT6, active compounds read low 0.939 | S. cerevisiae deletion strains, locus YLR268W, strain sec22, active compounds read low 1.08 | S. cerevisiae deletion strains, locus YLR320W, strain mms22, active compounds read low 1.04 | S. cerevisiae deletion strains, locus YLR330W, strain CHS5, active compounds read low 1 | S. cerevisiae deletion strains, locus YLR342W, strain FKS1 (second series), active compounds read low 1.04 | S. cerevisiae deletion strains, locus YLR342W, strain FKS1, active compounds read low 1.03 | S. cerevisiae deletion strains, locus YLR357W, strain rsc2, active compounds read low 1.09 | S. cerevisiae deletion strains, locus YLR370C, strain arc18, active compounds read low 1.03 | S. cerevisiae deletion strains, locus YLR371W, strain rom2, active compounds read low 1.02 | S. cerevisiae deletion strains, locus YLR384C, strain iki3, active compounds read low 1.02 | S. cerevisiae deletion strains, locus YLR418C, strain cdc73, active compounds read low 1.01 | S. cerevisiae deletion strains, locus YML016C, strain PPZ1, active compounds read low 0.989 | S. cerevisiae deletion strains, locus YML032C, strain rad52, active compounds read low 1.05 | S. cerevisiae deletion strains, locus YML120C, strain ndi1, active compounds read low 1.03 | S. cerevisiae deletion strains, locus YML124C, strain tub3, active compounds read low 1.01 | S. cerevisiae deletion strains, locus YMR058W, strain fet3, active compounds read low 1.03 | S. cerevisiae deletion strains, locus YMR078C, strain ctf18, active compounds read low 1.02 | S. cerevisiae deletion strains, locus YMR125W, strain sto1, active compounds read low 1.03 | S. cerevisiae deletion strains, locus YMR129W, active compounds read low 1.02 | S. cerevisiae deletion strains, locus YMR205C, strain PFK2, active compounds read low 1.04 | S. cerevisiae deletion strains, locus YMR223W, strain ubp8, active compounds read low 0.999 | S. cerevisiae deletion strains, locus YMR231W, strain pep5, active compounds read low 1.03 | S. cerevisiae deletion strains, locus YMR263W, strain SAP30, active compounds read low 1.01 | S. cerevisiae deletion strains, locus YMR307W, strain GAS1, active compounds read low 0.959 | S. cerevisiae deletion strains, locus YNL067W, strain RPL9B, active compounds read low 1.02 | S. cerevisiae deletion strains, locus YNL071W, strain lat1, active compounds read low 1.02 | S. cerevisiae deletion strains, locus YNL128W, strain TEP1, active compounds read low 1.02 | S. cerevisiae deletion strains, locus YNL153C, strain GIM3, active compounds read low 1.03 | S. cerevisiae deletion strains, locus YNL183C, strain NPR1, active compounds read low 0.954 | S. cerevisiae deletion strains, locus YNL209W, strain ssb2, active compounds read low 1.02 | S. cerevisiae deletion strains, locus YNL233W, strain BNI4, active compounds read low 1.02 | S. cerevisiae deletion strains, locus YNL248C, strain rpa49, active compounds read low 1.03 | S. cerevisiae deletion strains, locus YNL250W, strain rad50, active compounds read low 1.02 | S. cerevisiae deletion strains, locus YNL271C, strain bni1, active compounds read low 1.01 | S. cerevisiae deletion strains, locus YNL298W, strain CLA4, active compounds read low 0.992 | S. cerevisiae deletion strains, locus YNL307C, strain MCK1, active compounds read low 1 | S. cerevisiae deletion strains, locus YNL322C, strain KRE1 (second series), active compounds read low 1.03 | S. cerevisiae deletion strains, locus YNL322C, strain KRE1, active compounds read low 0.997 | S. cerevisiae deletion strains, locus YNR049C, strain mso1, active compounds read low 1.03 | S. cerevisiae deletion strains, locus YNR052C, strain pop2, active compounds read low 1.01 | S. cerevisiae deletion strains, locus YOL006C, strain TOP1, active compounds read low 1 | S. cerevisiae deletion strains, locus YOL012C, strain htz1 0.962 | S. cerevisiae deletion strains, locus YOL147C, strain pex11, active compounds read low 1.01 | S. cerevisiae deletion strains, locus YOR001W, strain rrp6, active compounds read low 1.03 | S. cerevisiae deletion strains, locus YOR061W, strain CKA2, active compounds read low 0.998 | S. cerevisiae deletion strains, locus YOR069W, strain VPS5, active compounds read low 0.996 | S. cerevisiae deletion strains, locus YOR070C, strain gyp1, active compounds read low 1.02 | S. cerevisiae deletion strains, locus YOR080W, strain dia2, active compounds read low 1.05 | S. cerevisiae deletion strains, locus YOR083W, strain WHI5, active compounds read low 1.02 | S. cerevisiae deletion strains, locus YOR106W, strain vam3, active compounds read low 1.04 | S. cerevisiae deletion strains, locus YOR136W, strain idh2, active compounds read low 1.01 | S. cerevisiae deletion strains, locus YOR144C, strain elg1, active compounds read low 1.01 | S. cerevisiae deletion strains, locus YOR184W, strain ser1, active compounds read low 1.01 | S. cerevisiae deletion strains, locus YOR231W, strain MKK1, active compounds read low 0.968 | S. cerevisiae deletion strains, locus YOR265W, strain rbl2, active compounds read low 1.01 | S. cerevisiae deletion strains, locus YOR270C, strain vph1, active compounds read low 1.07 | S. cerevisiae deletion strains, locus YOR290C, strain snf2, active compounds read low 1.03 | S. cerevisiae deletion strains, locus YOR316C, strain cot1, active compounds read low 1.01 | S. cerevisiae deletion strains, locus YPL051W, strain arl3, active compounds read low 1.02 | S. cerevisiae deletion strains, locus YPL055C, strain LGE1, active compounds read low 0.986 | S. cerevisiae deletion strains, locus YPL078C, strain atp4, active compounds read low 1.02 | S. cerevisiae deletion strains, locus YPL106C, strain sse1, active compounds read low 1.04 | S. cerevisiae deletion strains, locus YPL240C, strain hsp82, active compounds read low 1.02 | S. cerevisiae deletion strains, locus YPL241C, strain CIN2, active compounds read low 0.995 | S. cerevisiae deletion strains, locus YPL256C, strain CLN2, active compounds read low 0.96 | S. cerevisiae deletion strains, locus YPR119W, strain clb2, active compounds read low 1.01 | S. cerevisiae deletion strains, locus YPR141C, strain kar3, active compounds read low 1 | S. cerevisiae deletion strains, locus YPR163C, strain tif3, active compounds read low 1.02 | S. cerevisiae deletion strains, locus YPR167C, strain met16, active compounds read low 1.01 | S. cerevisiae deletion strains, strain wtn01, active compounds read low 1.03 | S. cerevisiae strains, strain wild type, active compounds read low 0.996
